# AmpC detergent: qHTS Inhibitors of AmpC Beta-Lactamase (assay with detergent); 0.041% of 370,000 active; Potency, µM (doses to about 114 µM), actives largely listed as inhibitors; AmpC hydrolysis of nitrocefin, absorbance 480 nm, 0.01% Triton; AID 485294, 2010; further: nearly all actives have a fitted effect of over 25% in size
# Target sequence (P00811 whole entry, looked up): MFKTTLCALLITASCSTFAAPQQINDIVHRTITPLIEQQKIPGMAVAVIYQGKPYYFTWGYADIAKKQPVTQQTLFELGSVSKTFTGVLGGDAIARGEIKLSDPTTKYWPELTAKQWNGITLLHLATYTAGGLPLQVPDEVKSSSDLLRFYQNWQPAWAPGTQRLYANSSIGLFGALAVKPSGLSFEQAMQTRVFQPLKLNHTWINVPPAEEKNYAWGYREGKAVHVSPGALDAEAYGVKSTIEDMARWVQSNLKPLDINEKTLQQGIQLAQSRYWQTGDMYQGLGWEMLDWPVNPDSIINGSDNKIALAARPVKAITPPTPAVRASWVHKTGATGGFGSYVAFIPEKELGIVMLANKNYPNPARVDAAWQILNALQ
#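 AmpC (5.3 nM in the dispensed reagent) in 20 mM phosphate pH 7.0 with 0.01% (detergent screen) or 0.0001% Triton X-100 was preincubated with compounds for 15 min at room temperature. Nitrocefin was then added from an 800 uM solution, and hydrolysis was followed at 480 nm.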
# HCMV antiviral: qHTS Assay for inhibitors of the human cytomegalovirus (HCMV) | 4.5% of 410,000 active | activity change, negative = inhibition, % at 57.5 µM | AID 1259415, 2018 | HFF cells, HCMV-luciferase reporter, 72 h; stronger effect = lower value; in the data active means activity change below about -60%; inconclusive means no clear call, values can overlap the other calls; inactive means above about -39%
#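 Screen run at 2 compound doses on HFFs infected with reporter HCMV, MOI 1 PFU/cell. Luciferase activity from cell lysates at 72 h post infection gave inhibition relative to buffer-only and Salinomycin wells.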
# FMDV antiviral: High Throughput Screening for Foot and Mouth Disease Virus Antivirals. FMDV antiviral cell-based qHTS. Potency, µM (titrated, usually from 57.9 µM), most hits filed as inhibitors. 1.2% of 410,000 active. AID 1159524, 2015; calls by dose curve; tested in HEK293T cells; further: read-out not given here; nearly all actives have a fitted effect of over 45% in size
# HCV inh: qHTS Assay for Inhibitors of Hepatitis C Virus (HCV); Huh7.5.1 HCVcc-Cre infection, luciferase reporter, 44 h; Potency, µM (titrated, usually from 41.8 µM), most hits filed as inhibitors; 3.4% of 340,000 active; AID 651820, 2012
#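 Reporter virus HCVcc-Cre (~0.5 moi) infects cells exposed to compound; seeding density 1,000 cells/well with 4 h settling beforehand. Luminescence, 15 sec read, taken 44 h post-infection following a 15 min RT substrate incubation.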
# AmpC no deterg: qHTS Inhibitors of AmpC Beta-Lactamase (assay without detergent) | P00811 | AmpC nitrocefin hydrolysis, absorbance 480 nm, 0.0001% Triton | Potency, µM (top dose mostly 57.1 µM), hits mostly inhibitors | 0.52% of 330,000 active | AID 485341, 2010; further: nearly all actives have a fitted effect of over 20% in size
#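 20 mM phosphate pH 7.0 + 0.01% (detergent screen) or 0.0001% Triton X-100; 5.3 nM AmpC reagent; cpd preinc 15 min RT; nitrocefin (800 uM stock) to start; A480 q20 s × 4 min; Activity was normalised to no-enzyme and no-compound control wells.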
# Hits are given with their value; – = inactive; ? = inconclusive; · = no result given; [ ] = dose if it differs, or a comment. Most compounds without a hit are left out; they make up all but 7.3% or so of the library. Unless noted, the call rests on the fitted dose curve; in most records, active means well fitted curve in the direction sought with a large enough effect; inconclusive means small, poorly fitted or top-dose-only effect, or another doubt; inactive means no such curve, though single readings can be large; an effect the other way counts as inactive or inconclusive.
SMILES,AmpC detergent,HCMV antiviral,FMDV antiviral,HCV inh,AmpC no deterg
Cc1ccc2nc(Cl)c3cc(C(=O)N4CCCC(C)C4)sc3c2c1 (centres undefined),–,–,–,·,·
CCN(CC)C(=O)CSc1nc2cc(OC)c(OC)cc2c(=O)n1Cc1ccc(Cl)cc1,–,-78,–,?,–
O=C(Nc1ccccc1)c1cccc(NC(=O)c2ccco2)c1,·,–,–,–,·
CN(C)C(=O)c1ccc(-c2nc(Nc3ccc(F)cc3)c3ccccc3n2)cc1,·,·,–,·,·
Cc1ccc(NC2CCCN(C(=O)c3cc(C(C)C)nn3C)C2)cc1C (centres undefined),·,–,–,·,·
Cc1ccc(F)c(S(=O)(=O)NC(=O)C2(C)CCN2C(=O)c2ccc(C(F)(F)F)nc2C)c1 (centres undefined),·,-87,–,·,·
COc1ccccc1CNc1nc(NCC2CC2)nc2ccsc12,·,-70,25µM,·,·
CC(/C=N/NC(=O)c1ccc(CN2c3cccc4cccc(c34)S2(=O)=O)cc1)c1ccccc1 (centres undefined),–,–,–,–,–
COc1ccc(C(=O)COC(=O)CCc2ccccc2)cc1,–,–,–,–,–
C=CCNC(=O)c1onc(CSc2ccccc2)c1C(=O)NCC=C,·,–,–,–,·
CCOc1ccc(OCc2ccc(C(=O)N3N=C(C(F)F)CC3(O)C(F)F)o2)cc1 (centres undefined),–,–,–,–,–
CC1CC(=O)N(CC(=O)Nc2ccc(Br)cc2)c2ccccc2S1(=O)=O (centres undefined),–,-64,–,–,–
CC(=O)Nc1cccc(Oc2cc(C#N)c(C#N)cc2N2CCCCCC2)c1,–,-87,?,?,–
Cc1ccc(S(=O)(=O)N2CCOCC2)cc1C(=O)N1c2ccccc2Sc2ccccc21,?,–,–,10µM,–
COC(=O)c1cc(S(=O)(=O)N2CCOCC2)c(Cl)cc1N1CCOCC1,–,–,–,–,–
CC(=C\c1ccco1)/C=C(\C#N)C(=O)NCCc1c[nH]c2ccccc12,–,-73,–,?,–
CCc1ccc(NC(=O)c2ccc(Cn3nc(N4CCN(c5ccccc5)CC4)ccc3=O)o2)cc1,–,?,?,·,·
COC(=O)c1c(C)oc2ccc(N(C(=O)c3ccncc3)S(=O)(=O)c3cc(C)c(C)cc3C)cc12,–,-60,–,·,·
COc1ccc(C(C#N)N2CCC(c3ccccc3)=N2)cc1 (centres undefined),–,-72.8,–,–,–
Fc1ccc2ncc3c(-c4ccccc4)n[nH]c3c2c1,–,–,–,·,·
CCCC[C@H]1C(=O)O[C@H](C)[C@H](NC(=O)c2cccc(NC=O)c2OC)C(=O)O[C@@H](C)[C@@H]1OC(=O)CC(C)C,·,·,–,·,·
CNc1cc(N2CCCC2)ccc1[N+](=O)[O-],–,–,–,25µM,–[2.29 µM]
C[C@H](c1ccccc1)N1C[C@H](COCc2ccccc2)Oc2cc(N3CCC[C@H]3CO)ccc2S1(=O)=O,·,-64,–,·,·
CCSc1nc(N2CCOCC2)c2c(c1C#N)CCCC2,?,–,?,–,–
NC(=O)COC(=O)c1cccnc1Nc1ccccc1F,–,-71,–,–,–
SMILES,AmpC detergent,HCMV antiviral,FMDV antiviral,HCV inh,AmpC no deterg
CC(=O)Oc1ccccc1/C=C1\CCOC1=O,?,-62,·,–,–
COc1cc(OC)c(OC)cc1/C=N/Nc1ncnc2c1[nH]c1ccccc12,–,–,–,10µM,–
COc1ccc(CS(=O)(=O)/C(Cl)=C(/Cl)C(=O)Nc2ccc(OC)nc2)cc1,–,·,11.2µM,3.98µM,–
Cc1scc(C(=O)N/N=C/c2ccc([N+](=O)[O-])o2)c1C,–,-100,·,·,–
CCn1c(-c2ccc(-c3ccccc3)cc2)c[nH]c1=S,–,–,–,10µM,–
N#CCc1ccc(OC(=O)c2cnccc2C(F)(F)F)cc1,–,–,–,–,–

# Bioassay records: PubChem, National Center for Advancing Translational Sciences (NCATS)
